Assay results reported in ChEMBL document CHEMBL3988442, “University of Dundee, Small-Polar-MMV Screening Library” (2021).
For some of these results: Results with a measured potency or affinity are listed apart.

Tests used:
Parameters in all cases: scale not given: direction of the effect not stated beside the values
[1] = molecular target: Protein translocase subunit SecA (Escherichia coli (strain K12)) (UniProt P10408); experiment: Assay to Identify E. coli SecA ATPase Inhibitors; type: functional; settings: 30 µM
Protein translocase subunit SecA (Escherichia coli (strain K12)), sequence (P10408 whole entry): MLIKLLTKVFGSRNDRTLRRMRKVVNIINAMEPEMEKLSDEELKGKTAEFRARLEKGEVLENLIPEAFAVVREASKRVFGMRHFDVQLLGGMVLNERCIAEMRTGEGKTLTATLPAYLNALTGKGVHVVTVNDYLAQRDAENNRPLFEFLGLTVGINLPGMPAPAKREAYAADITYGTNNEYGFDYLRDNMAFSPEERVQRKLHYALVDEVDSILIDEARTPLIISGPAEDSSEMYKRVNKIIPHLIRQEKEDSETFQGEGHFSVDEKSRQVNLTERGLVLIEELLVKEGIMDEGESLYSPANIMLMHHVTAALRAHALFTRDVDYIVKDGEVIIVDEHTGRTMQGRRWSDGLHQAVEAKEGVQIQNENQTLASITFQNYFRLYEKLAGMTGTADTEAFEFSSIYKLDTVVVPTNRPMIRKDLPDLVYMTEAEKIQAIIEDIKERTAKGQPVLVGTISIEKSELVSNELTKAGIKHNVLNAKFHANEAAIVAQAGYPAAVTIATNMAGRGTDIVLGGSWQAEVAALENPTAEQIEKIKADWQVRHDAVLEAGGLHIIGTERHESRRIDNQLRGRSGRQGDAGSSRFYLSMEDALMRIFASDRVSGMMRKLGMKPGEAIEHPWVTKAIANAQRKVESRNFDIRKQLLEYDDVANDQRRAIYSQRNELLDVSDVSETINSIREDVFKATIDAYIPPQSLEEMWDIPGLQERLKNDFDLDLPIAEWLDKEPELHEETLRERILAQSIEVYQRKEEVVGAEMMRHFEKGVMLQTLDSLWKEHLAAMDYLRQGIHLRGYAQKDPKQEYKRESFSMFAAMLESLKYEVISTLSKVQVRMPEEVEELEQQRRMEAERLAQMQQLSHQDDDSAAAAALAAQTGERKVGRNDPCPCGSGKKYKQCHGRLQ

[2] = molecular target: T1, Ubiquitin-activating enzyme e1, putative (Leishmania donovani (strain BPK282A1)) (UniProt E9BSI1); experiment: Leishmania donovani Ubiquitin Activating Enzyme (LdE1); type: functional; settings: 30 µM
T1 sequence (whole entry): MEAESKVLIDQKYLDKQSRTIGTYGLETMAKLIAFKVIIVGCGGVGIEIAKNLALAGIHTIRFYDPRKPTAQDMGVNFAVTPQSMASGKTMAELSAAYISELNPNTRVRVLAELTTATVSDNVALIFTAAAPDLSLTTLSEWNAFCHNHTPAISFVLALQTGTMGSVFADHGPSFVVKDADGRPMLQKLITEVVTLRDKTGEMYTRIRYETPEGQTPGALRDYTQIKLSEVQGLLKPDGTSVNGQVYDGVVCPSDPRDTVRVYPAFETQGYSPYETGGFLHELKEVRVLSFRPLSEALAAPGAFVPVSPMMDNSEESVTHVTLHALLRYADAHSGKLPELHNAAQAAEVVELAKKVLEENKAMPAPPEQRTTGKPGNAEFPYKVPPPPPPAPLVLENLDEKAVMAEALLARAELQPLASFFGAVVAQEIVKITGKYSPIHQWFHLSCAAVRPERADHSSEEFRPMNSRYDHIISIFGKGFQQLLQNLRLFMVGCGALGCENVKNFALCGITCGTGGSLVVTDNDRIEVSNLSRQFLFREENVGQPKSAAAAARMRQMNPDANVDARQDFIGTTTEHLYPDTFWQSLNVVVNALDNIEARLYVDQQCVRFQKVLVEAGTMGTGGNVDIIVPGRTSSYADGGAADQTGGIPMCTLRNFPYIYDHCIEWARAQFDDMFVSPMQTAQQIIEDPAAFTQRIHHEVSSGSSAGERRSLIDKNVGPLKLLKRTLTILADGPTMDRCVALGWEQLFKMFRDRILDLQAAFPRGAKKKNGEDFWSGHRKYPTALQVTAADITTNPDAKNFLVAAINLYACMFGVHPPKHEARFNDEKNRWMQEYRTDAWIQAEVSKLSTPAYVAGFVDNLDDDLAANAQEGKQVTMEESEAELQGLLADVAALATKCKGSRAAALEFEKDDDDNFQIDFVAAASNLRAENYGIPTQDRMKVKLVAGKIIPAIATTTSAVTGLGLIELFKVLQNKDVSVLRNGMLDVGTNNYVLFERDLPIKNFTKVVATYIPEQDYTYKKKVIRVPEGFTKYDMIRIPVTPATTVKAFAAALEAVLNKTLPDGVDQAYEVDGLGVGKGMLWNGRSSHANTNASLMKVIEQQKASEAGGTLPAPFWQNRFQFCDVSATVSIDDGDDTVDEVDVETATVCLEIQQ

[3] = molecular target: AMP-activated protein kinase, AMPK (Homo sapiens) (UniProt P54646+O43741+P54619+Q9UGJ0+Q9Y478+Q13131+Q9UGI9); experiment: AMP-dependent Kinase enzyme assay. An in vitro enzyme assay that detects ADP turnover that is directly proportional to AMPK activity. This uses naive AMPK that is activated during the assay with MK-8722; type: functional; settings: 30 µM
[4] = molecular target: Sialic acid-binding Ig-like lectin 9 (Homo sapiens) (UniProt Q9Y336); experiment: Hs-Siglec9 ALPHAscreen SOP 20170721; settings: 10 µM
Sialic acid-binding Ig-like lectin 9 (Homo sapiens), sequence (Q9Y336 whole entry): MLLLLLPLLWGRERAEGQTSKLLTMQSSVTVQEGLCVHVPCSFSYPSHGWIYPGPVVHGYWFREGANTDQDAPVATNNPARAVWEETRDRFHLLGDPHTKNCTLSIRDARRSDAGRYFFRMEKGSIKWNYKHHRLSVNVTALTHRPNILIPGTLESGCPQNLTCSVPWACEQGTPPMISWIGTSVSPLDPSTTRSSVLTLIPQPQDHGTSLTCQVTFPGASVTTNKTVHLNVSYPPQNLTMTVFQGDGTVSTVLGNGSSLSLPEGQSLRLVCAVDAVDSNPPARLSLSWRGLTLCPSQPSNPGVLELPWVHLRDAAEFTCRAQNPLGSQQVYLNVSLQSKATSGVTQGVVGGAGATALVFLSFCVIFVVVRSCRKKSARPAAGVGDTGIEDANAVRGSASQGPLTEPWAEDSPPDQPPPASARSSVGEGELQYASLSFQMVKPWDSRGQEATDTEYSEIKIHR

Trypanosoma cruzi = experiment: Trypanosoma cruzi phosphomannomutase and mannose-1-phosphate guanylyltransferase assay; type: functional; settings: 10 µM
[5] = molecular target: T2, Arginase-2, mitochondrial (Homo sapiens) (UniProt P78540); experiment: in vitro enzyme assay to detect the production of urea directly proportional to the activity of Arginase II; type: functional; settings: 33.3 µM; further: in the data most compounds retested in dose-response had high values
T2 sequence (whole entry): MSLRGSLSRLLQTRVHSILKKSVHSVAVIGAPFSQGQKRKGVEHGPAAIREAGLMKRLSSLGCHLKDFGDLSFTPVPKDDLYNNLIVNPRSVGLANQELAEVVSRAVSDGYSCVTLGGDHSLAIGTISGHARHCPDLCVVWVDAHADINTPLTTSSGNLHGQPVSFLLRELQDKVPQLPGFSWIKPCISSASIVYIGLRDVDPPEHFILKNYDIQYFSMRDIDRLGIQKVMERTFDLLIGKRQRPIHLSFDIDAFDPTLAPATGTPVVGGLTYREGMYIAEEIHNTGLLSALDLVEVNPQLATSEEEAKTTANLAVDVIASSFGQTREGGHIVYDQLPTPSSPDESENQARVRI

[6] = molecular target: T3, Proteasome subunit beta (Trypanosoma cruzi) (UniProt O96673); experiment: Trypanosoma cruzi proteasome chymotrypsin-like activity (TcProtChymo) assay.; further: in the data most compounds retested in dose-response had high values; type: functional; settings: 9.37 µM
T3 sequence (whole entry): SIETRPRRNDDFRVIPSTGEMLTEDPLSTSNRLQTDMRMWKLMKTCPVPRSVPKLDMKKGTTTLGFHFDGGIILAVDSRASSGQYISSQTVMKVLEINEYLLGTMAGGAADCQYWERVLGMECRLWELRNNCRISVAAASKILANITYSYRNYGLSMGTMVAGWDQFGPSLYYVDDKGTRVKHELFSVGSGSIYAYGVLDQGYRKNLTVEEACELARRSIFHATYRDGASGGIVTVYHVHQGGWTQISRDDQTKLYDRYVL

Homo sapiens = species: Homo sapiens; experiment: To identify inhibition of the IFN signalling (Jak-Stat) pathway via expression of an eGFP reporter gene under the control of an IFN-stimulated response element (ISRE) containing MxA promoter.; type: functional; settings: 30 µM
[7] = molecular target: T4, Tyrosyl-tRNA synthetase, putative (Trypanosoma cruzi (strain CL Brener)) (UniProt Q4DSP6); experiment: Trypanosoma cruzi tyrosyl tRNA synthetase (TcYRS) _High Tyrosine SOP; type: functional; settings: 30 µM; further: in the data most compounds retested in dose-response had high values
T4 sequence (whole entry): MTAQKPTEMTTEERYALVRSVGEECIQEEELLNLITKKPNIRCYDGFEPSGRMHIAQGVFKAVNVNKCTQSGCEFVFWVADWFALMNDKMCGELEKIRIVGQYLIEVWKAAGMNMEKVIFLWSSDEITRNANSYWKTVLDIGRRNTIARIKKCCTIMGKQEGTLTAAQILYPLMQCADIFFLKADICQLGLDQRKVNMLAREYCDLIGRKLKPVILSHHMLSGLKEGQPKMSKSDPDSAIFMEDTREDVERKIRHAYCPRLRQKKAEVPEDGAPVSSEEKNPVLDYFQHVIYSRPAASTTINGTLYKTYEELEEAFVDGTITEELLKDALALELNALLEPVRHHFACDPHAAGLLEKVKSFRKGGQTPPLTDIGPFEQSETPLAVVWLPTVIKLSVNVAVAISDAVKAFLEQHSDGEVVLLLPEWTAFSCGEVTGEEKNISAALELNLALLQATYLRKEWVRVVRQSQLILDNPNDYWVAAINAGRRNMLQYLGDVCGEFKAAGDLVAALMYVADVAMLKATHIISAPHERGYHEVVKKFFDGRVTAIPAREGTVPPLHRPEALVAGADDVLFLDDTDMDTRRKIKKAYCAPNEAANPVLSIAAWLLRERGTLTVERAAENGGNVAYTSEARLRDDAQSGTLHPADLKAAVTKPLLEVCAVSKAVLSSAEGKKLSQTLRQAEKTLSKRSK

[8] = molecular target: T4, Tyrosyl-tRNA synthetase, putative (Trypanosoma cruzi (strain CL Brener)); experiment: Trypanosoma cruzi tyrosyl tRNA synthetase (TcYRS) SOP; type: functional; settings: 30 µM
[9] = molecular target: Chromo domain-containing protein 1 (Saccharomyces cerevisiae (strain ATCC 204508 / S288c) (Baker's yeast)) (UniProt P32657); experiment: ScCHD-1 Enzyme Inhibition Assay; type: functional; settings: 30 µM; further: in the data most compounds retested in dose-response had high values
Chromo domain-containing protein 1 (Saccharomyces cerevisiae (strain ATCC 204508 / S288c) (Baker's yeast)), sequence (P32657 whole entry, the tested form may be a part): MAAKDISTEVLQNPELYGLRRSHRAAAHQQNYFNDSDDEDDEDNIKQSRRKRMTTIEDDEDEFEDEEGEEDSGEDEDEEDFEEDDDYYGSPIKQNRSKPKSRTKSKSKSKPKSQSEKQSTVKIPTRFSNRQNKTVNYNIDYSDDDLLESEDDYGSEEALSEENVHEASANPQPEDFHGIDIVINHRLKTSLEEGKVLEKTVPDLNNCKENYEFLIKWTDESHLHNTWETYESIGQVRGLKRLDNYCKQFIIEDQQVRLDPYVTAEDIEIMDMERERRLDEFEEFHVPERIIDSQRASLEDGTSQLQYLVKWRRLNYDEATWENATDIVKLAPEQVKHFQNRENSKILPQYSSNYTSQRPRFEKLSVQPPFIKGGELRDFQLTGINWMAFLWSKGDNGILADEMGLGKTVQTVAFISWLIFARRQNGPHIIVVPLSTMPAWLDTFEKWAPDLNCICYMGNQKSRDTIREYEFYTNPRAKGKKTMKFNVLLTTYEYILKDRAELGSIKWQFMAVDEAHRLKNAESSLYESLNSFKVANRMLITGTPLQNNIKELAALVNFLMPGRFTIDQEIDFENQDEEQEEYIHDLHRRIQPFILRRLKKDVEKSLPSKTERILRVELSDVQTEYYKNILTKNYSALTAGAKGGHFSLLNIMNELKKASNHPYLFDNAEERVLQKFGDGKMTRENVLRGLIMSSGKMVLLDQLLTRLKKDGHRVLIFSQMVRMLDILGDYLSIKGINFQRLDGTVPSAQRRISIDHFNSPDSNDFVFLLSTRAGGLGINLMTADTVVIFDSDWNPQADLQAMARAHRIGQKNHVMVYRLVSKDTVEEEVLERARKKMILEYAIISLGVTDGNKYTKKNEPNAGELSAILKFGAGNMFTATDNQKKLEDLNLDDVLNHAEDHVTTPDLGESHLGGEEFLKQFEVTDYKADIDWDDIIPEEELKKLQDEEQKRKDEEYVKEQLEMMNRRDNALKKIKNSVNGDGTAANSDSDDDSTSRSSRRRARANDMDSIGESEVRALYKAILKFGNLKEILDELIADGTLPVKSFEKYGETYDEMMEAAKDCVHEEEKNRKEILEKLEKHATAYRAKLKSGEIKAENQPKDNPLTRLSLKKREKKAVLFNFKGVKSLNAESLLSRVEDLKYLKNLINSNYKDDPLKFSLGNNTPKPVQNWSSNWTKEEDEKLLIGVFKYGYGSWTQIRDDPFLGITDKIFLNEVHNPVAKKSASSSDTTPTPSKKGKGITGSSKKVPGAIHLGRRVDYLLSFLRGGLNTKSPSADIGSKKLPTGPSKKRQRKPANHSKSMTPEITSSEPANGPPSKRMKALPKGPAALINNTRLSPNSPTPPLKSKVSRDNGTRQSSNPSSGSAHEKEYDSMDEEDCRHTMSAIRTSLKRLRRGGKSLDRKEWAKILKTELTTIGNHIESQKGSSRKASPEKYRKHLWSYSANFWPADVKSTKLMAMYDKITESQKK

| SMILES | Percent Effect [1] [%] | Percent Effect [2] [%] | Percent Effect [3] [%] | Percent Effect [4] [%] | Percent Effect (Trypanosoma cruzi) [%] | Percent Effect [5] [%] | Percent Effect [6] [%] | Percent Effect (Homo sapiens) [%] | Percent Effect [7] [%] | Percent Effect [8] [%] | Percent Effect [9] [%] |
| --- | --- | --- | --- | --- | --- | --- | --- | --- | --- | --- | --- |
| Cc1ccccc1CSc1nc(N)cc(N2CC[C@@H](O)C2)n1 | -5.3 | 16.2 | -11.2 | 22.8 | 7.33 | -3.23 | 11.4 | 28.7 | 20.4 | 30.9 | -7.45 |
| CN(Cc1cnn(C)c1)C(=O)NC1CCN(Cc2ccccn2)CC1 | -4.71 | 15.6 | 2.19 | -0.77 | -8.99 | 0.356 | 4.22 | 15.9 | 3.88 | 7.32 | -3.83 |
| Cn1cc(S(=O)(=O)N2CCCC2CC(=O)c2cccs2)cn1 (stereo unspecified) | 2.62 | 0 | 0.659 | -5.21 | -5.79 | 1.43 | 14.8 | 11.2 | 2.65 | 4.88 | -3.57 |
| CCn1cc(N2Cc3nc(N)ncc3C2=O)cn1 | -6.38 | 12 | -9.46 | -1.51 | 7.47 | -20.6 | 13.9 | 2.34 | 7.41 | 17.9 | -15.1 |
| CC(C)NC(=O)c1nnn(-c2cccc(C(F)(F)F)c2)c1C1CC1 | -3.01 | 15.3 | -3.96 | 15.4 | 5.73 | 15.4 | 22.8 | 11.4 | 4.21 | 12.8 | 77.3 |
| Cn1cnc(S(=O)(=O)NCCCN2CCCCCC2)c1Cl | -4.4 | 8.11 | -5.51 | 10.5 | -3.49 | 1.6 | 6.49 | 4.76 | 5.42 | 6.17 | -6.58 |
| Cc1cnc(N2CCn3cc(CNC(=O)CC4CC4)nc3C2)nc1 | -3.53 | -2.67 | 7.96 | -5.68 | -2.76 | 2.1 | -6.78 | 10.1 | -8.51 | -16.7 | -5.33 |
| CCS(=O)(=O)N1CCC(c2nnc(Cn3cccn3)n2C2CC2)CC1 | -4.32 | 1.39 | -35.4 | -1 | 2.23 | 3.97 | 2.1 | -11.4 | 2.1 | 7.69 | -2.3 |
| O=C(N[C@@H]1CN(c2ncccn2)C[C@@H]2CCCO[C@@H]21)c1cnccn1 | -0.31 | 8 | 1.89 | 11.3 | -1.74 | -48.6 | 7.18 | 10.6 | -7.29 | 20 | -6.1 |
| Cc1ccc(CN2C[C@@H]3COC[C@H](C(=O)N4CCCCO4)[C@@H]3C2)o1 | -1.82 | 13.3 | 7.57 | 2.5 | 1.57 | -1.17 | 4.32 | 0.512 | 7.45 | 19.2 | -3.93 |
| CC[C@@]1(O)CCN(C(=O)c2ccc(SC)cc2)C[C@H]1O | -4.3 | 4.17 | 0.43 | 1.71 | 6.9 | -0.442 | 10.9 | 3.45 | 4.21 | 5.13 | -3.41 |
